Test results: the supplement of paper PMC10933113
± gives the uncertainty stated by the source.

system: THP-1; test: CD86 surface expression induction over DMSO control (% over DMSO); higher = stronger dendritic cell activation; conditions: exposure time: 24 h
Description: (§1)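 hCLAT-like CD54 and CD86 surface expression on THP1 cells after 24 h exposure at a single concentration (highest non-cytotoxic concentration, or 100-200 µM if not cytotoxic). Flow cytometry (iQue) was run on 5,000 live cells.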

SMILES | CD86 surface expression induction
CC(C)=CCOc1ccc(/C=C/C(=O)c2ccc(OCC=C(C)C)cc2OCC(=O)O)cc1 [Sofalcone] (100 µM) | -6.95 ± 7.2
O=CC(=O)c1ccccc1 [Phenyl glyoxal] (100 µM) | 4.41 ± 2
O=C(CS)Nc1ccccc1 [Thioglycolic acid anilide] (300 µM) | 34.4 ± 2
c1ccc2cc3c(ccc4ccccc43)cc2c1 [Benz(a)anthracene] (200 µM) | -20.1 ± 26
O=c1n(CC2CO2)c(=O)n(CC2CO2)c(=O)n1CC1CO1 (centres undefined) [Triglycidyl isocyanurate] (10 µM) | 0.85 ± 1.2
c1ccc(-c2ccccn2)nc1 [2,2'-Dipyridyl] (200 µM) | 0.3 ± 28
O=[N+]([O-])c1cc(N(CCO)CCO)ccc1NCCO (200 µM) | -7.47 ± 11

system: THP-1; test: CD54 surface expression induction over DMSO control (% over DMSO); higher = stronger dendritic cell activation; conditions: exposure time: 24 h
Description: as §1

SMILES | CD54 surface expression induction
Clc1ccc(C(Cn2ccnc2)OCc2ccc(Sc3ccccc3)cc2)c(Cl)c1 (centres undefined) [Fenticonazole nitrate] (100 µM) | 21.1 ± 8.7
CCC(=O)C=Cc1ccc(OC)cc1 [1-(4-Methoxyphenyl)-1-pentene-3-one] (200 µM) | -15.2 ± 1.7
CC(C)=CCOc1ccc(/C=C/C(=O)c2ccc(OCC=C(C)C)cc2OCC(=O)O)cc1 [Sofalcone] (100 µM) | -27.7 ± 3.9
COC(=O)Nc1nc2cc(Sc3ccccc3)ccc2[nH]1 [Fenbendazole] (100 µM) | -38.1 ± 4.2
O=CC(=O)c1ccccc1 [Phenyl glyoxal] (100 µM) | -5.43 ± 7.7
O=C(CS)Nc1ccccc1 [Thioglycolic acid anilide] (300 µM) | 24 ± 1.8
c1ccc2cc3c(ccc4ccccc43)cc2c1 [Benz(a)anthracene] (200 µM) | -2.28 ± 4.7
